High-throughput results deposited in PubChem by National Center for Advancing Translational Sciences (NCATS).
GLS inh: glutaminase GLS (human) inhibition; actives 0.21% (n = 410,000); Potency, µM (series often up to 45.5 µM), actives largely listed as inhibitors; O94925; GLS enzymatic activity, qHTS titration
Target sequence (O94925 whole entry, looked up): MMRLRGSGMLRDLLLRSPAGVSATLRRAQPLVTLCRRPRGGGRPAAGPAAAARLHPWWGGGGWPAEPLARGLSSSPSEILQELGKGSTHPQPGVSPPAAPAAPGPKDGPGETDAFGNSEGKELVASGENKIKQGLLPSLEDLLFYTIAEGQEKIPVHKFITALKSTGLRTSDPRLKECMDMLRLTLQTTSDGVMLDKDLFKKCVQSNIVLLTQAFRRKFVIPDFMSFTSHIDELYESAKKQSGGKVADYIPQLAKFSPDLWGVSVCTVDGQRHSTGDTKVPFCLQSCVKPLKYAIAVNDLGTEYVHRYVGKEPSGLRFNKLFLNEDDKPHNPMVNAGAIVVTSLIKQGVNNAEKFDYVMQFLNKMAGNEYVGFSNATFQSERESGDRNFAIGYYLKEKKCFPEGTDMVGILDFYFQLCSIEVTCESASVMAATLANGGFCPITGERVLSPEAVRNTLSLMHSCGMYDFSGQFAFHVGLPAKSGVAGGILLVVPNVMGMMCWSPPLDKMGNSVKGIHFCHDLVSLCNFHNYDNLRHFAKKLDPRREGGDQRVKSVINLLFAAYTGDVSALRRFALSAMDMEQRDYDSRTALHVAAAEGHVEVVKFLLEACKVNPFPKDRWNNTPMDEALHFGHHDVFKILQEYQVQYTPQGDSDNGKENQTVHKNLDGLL
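Glutamate formation by hKGA was monitored fluorometrically using coupled glutamate oxidase, HRP and Amplex Red. Substrate was added as 1 mM L-glutamine solution; incubation was 30 min at RT after an initial read.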
L3MBTL1 block: inhibitors of human L3MBTL1 | Q9Y468 | AlphaScreen L3MBTL1–H3K9me1 peptide binding | actives 0.66% (n = 230,000) | Potency, µM (doses to about 57.1 µM), actives largely listed as inhibitors; further: nearly all actives have a fitted effect of over 60% in size
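Displacement of a biotinylated histone H3(1-15) peptide monomethylated at Lys9 (75 nM) from L3MBTL1 (50 nM) was measured by AlphaScreen after a 30 min room-temperature compound incubation; cefsulodin titration served as intraplate control.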
G9a block: inhibitors of human histone lysine methyltransferase G9a; actives 8.8% (n = 350,000); AID 504332; G9a H3K9 monomethylation, AlphaScreen, 2 h; Potency, µM (titrated, usually from 102 µM), usual class: inhibitors; Q96KQ7; further: nearly all actives have a fitted effect of over 75% in size
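Signal arises when biotinylated H3K9 peptide, once monomethylated, bridges streptavidin donor and antibody-captured acceptor beads. Enzyme at 20 nM was preincubated 15 min with test compounds; peptide 500 nM and SAM 20 uM then reacted for 2 h.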
BAZ2B block: BAZ2B (human) inhibition; AlphaScreen BAZ2B-H3K14Ac peptide displacement; Potency, µM (top dose mostly 114 µM), hits mostly inhibitors; actives 4.4% (n = 360,000); AID 504333; further: nearly all actives have a fitted effect of over 60% in size
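BAZ2B (50 nM) with biotin-H3(5-23)K14Ac peptide (50 nM) in PBS pH 7.4, 0.01% Tween-20, preformed 30 min, then compound 30 min at room temperature; top concentration 110uM. AlphaScreen streptavidin donor/nickel chelate acceptor beads (10 ug/mL final), 20 min dark, signal read.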
JMJD2A Tudor: blocks the human JMJD2A Tudor domain. O75164. AlphaScreen JMJD2A-Tudor / H3K4me3 peptide binding. Potency, µM (top dose mostly 114 µM), most hits filed as inhibitors. actives 4.4% (n = 390,000); further: nearly all actives have a fitted effect of over 50% in size
HP1b binding inh: blocks HP1-beta chromodomain binding to methylated histone tails | AID 540317 | AlphaScreen HP1-beta / biotin-H3K9me3 peptide binding | actives 0.56% (n = 390,000) | P83916 | Potency, µM (series often up to 114 µM), most hits filed as inhibitors; further: nearly all actives have a fitted effect of over 70% in size
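AlphaScreen: HP1-beta (50 nM) preformed 30 min with biotin-H3(1-18)K9me3 peptide (50 nM) in PBS pH 7.4, 0.01% Tween-20. Compound added for 30 min at RT, then streptavidin donor/nickel chelate acceptor beads (10 ug/mL) for 30 min.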
Hits are given with their value; n = inactive; u = inconclusive; x = not tested or not shown; [ ] = another dose, or the depositor's remark. An excerpt weighted towards active compounds, which were near 10% of everything screened. The call rests on the fitted dose curve; in most records, active means well fitted curve in the direction sought with a large enough effect; inconclusive means small, poorly fitted or top-dose-only effect, or another doubt; inactive means no such curve, though single readings can be large; an effect the other way counts as inactive or inconclusive.

SMILES	GLS inh	L3MBTL1 block	G9a block	BAZ2B block	JMJD2A Tudor	HP1b binding inh
COc1cc(NC(=O)C(Cc2ccccc2)NS(=O)(=O)c2cccc3nsnc23)cc(OC)c1 (stereo not given)	n	x	n	x	n	n
CCCC(=O)NC(c1ccccc1OC)c1ccc2cccnc2c1O (stereo not given)	n	u	n	25µM	56µM	n
OCCNc1nc(Nc2cccc(O)c2)nc2ccccc12	n	x	71µM	n	n	n
COc1cc(CNn2cn[nH]c2=S)cc(Br)c1OCc1ccccc1F	n	n[11.4 µM]	10µM	u	u	n
CC(=O)Nc1nnc(C2=COCCO2)o1	n	n	n	79µM	22µM	n
Cc1cccc(-n2ncc(C(=O)Nc3ccc4c(c3)OCO4)c2C2CCN(C(=O)OC(C)(C)C)CC2)c1	n	x	u	u	u	n
CCCCN1CCc2c1nc1ccc(Br)cc1c2N	n	x	n[12.7 µM]	n	n	n
O=C(O)c1cccc(S(=O)(=O)N2CCCC2)c1	n	n	u	n	n	n
COc1ccc(-n2c(=S)[nH]c3sc4c(c3c2=O)CCN(C)C4)cc1	x	x	14µM	n	x	x
O=C(c1cccc(S(=O)(=O)N2CCc3ccccc32)c1)N1CCN(c2ccccc2)CC1	n	n	22µM	n	n	n
C=C(C)C(=O)Nc1cccc(C2=NOC3(C2)C[C@@H](C(N)=O)N(C(=O)c2ccc(Cl)cc2)C3)c1 (stereo not given in full)	10µM	x	u	11µM	7.1µM	7.9µM
O=S(=O)(c1ccccc1)c1nc(-c2ccccc2)oc1N1CCCCC1	n	x	22µM	u	u	n
CC1C(=O)N2CCCc3cc(S(=O)(=O)Nc4ccccc4C(N)=O)cc1c32 (stereo not given)	n	n	45µM	n	n	n
COc1cccc2c1Oc1ncccc1N(C(=O)CCC(=O)NCCC(C)C)C2	n	x	n	n	n	n
Oc1ccc(Nc2ccc3ccccc3c2)cc1	14µM	x	x	x	40µM	u
Cc1ccc2c(c1)C1(C(=O)N2)N2CCCC2C(C(=O)c2ccc3ccccc3c2)C12C(=O)Nc1ccccc12 (stereo not given)	n	x	u	u	50µM	u
COc1cc(C(=O)NCC(=O)OCC(=O)c2ccc[nH]2)cc(OC)c1OC	n	n	n	n	n	n
O=C(Cc1ccc(Br)cc1)Nc1ncc([N+](=O)[O-])s1	n	x	28µM	50µM	n	n
CC1=C(C(=O)OCc2ccccc2)C(c2ccccc2)NC(=O)N1CCCCCC(=O)O (stereo not given)	n	n	79.4µM	n	n	n
CC(CC(c1ccccc1)c1ccccc1)NC(C)(C)C (stereo not given)	n	x	x	x	x	x
CCc1ccc(C2C(C#N)=C(N)SC(N)=C2C#N)cc1	n	n	8.9µM	u	u	n
O=C(O)c1cccc(N2CCCC2=O)c1	n	n	50.1µM	n	n	n
Cc1cc(=O)n(CC(=O)NC(C)c2ccccc2)c2c1c(C)nn2C (stereo not given)	u	x	n	u	u	u
Cc1cc(OCC(=O)NNC(=S)NC(=O)c2ccc(Br)o2)ccc1Cl	n	x	32µM	n	n	n
CN1CCN(S(=O)(=O)c2ccc(NC(=S)NC(=O)c3ccc(Cl)cc3)cc2)CC1	n	n	18µM	n	u	u
SMILES	GLS inh	L3MBTL1 block	G9a block	BAZ2B block	JMJD2A Tudor	HP1b binding inh
CC(=O)C(=Cc1ccc(C(=O)O)cc1)C(C)=O	n	u	56µM	u	n	n
CC(=O)c1c(C)[nH]c(C(=O)NCCc2ccccc2)c1C	n	n	n	u	n	n
COc1ccccc1N1CCN(Cc2cc3c(cc2O)OCO3)CC1	n	x	10µM	u	u	n
CCC1CCc2c(sc(NC(=O)C3c4ccccc4Oc4ccccc43)c2C#N)C1 (stereo not given)	n	x	n	n	n	n
CCCc1nn2c(=O)cc(COC(=O)c3ccccc3NC(=O)c3ccc(Cl)cc3)nc2s1	n	x	n	n	n	n
CSc1nc2nc3c(cc2c(=O)n1-c1ccccc1C)CCCC3	n	n	7.1µM	n	n	n
COc1cc(C=NNC(=O)c2ccccc2-n2cccc2)ccc1O	13µM	n	x	x	n	n
Cc1ccc(S(=O)(=O)/C=C/C#N)cc1	x	x	1.6µM	x	x	x
Cn1c(SCc2ccc(F)cc2)nnc1-c1ccccn1	n	n	n	50µM	u	n
Cc1ccccc1N1C(=O)CC(Nc2ccc3c(c2)OCO3)C1=O (stereo not given)	n	n	40µM	u	n	n
O=C(CSc1nnc(-c2ccncc2)n1Cc1ccco1)Nc1ccccc1Cl	n	n	u	n	u	n
Cc1ccc([N+](=O)[O-])cc1S(=O)(=O)Nc1ccc(-c2ccc(N3CCCC3)nn2)cc1	n	n	n[2.33 µM]	n	n	n
Cc1ccc(CCNC(=O)CCN2N=C(c3ccc(C)cc3)CCC2=O)cc1	n	x	n	n	n	n
CCCOC(=O)C1=C(C)NC(=O)NC1c1cccc2ccccc12 (stereo not given)	n	x	n	n	n	n
COC(=O)c1ccc(C(=O)OC)c(NC(=O)N2CC3CCCN3c3ccccc32)c1 (stereo not given)	n	x	14.1µM	25.1µM	u	n
NS(=O)(=O)c1ccc(CCNC(=O)CSc2ccccc2)cc1	n	n	n	n	n[11.4 µM]	n
COc1ccc(OC)c(NC(=O)NNC(=O)c2cc3occc3[nH]2)c1	n	x	50µM	u	n	n
Cc1n[nH]c(=S)n1-c1cccc(Cl)c1	n	n	3.98µM	n	7.94µM	n
O=S(=O)(Nc1cccnc1)c1ccc(F)cc1	n	n	n	n	n	n
CC1CC(C)CN(C(=O)COC(=O)c2cc([N+](=O)[O-])ccc2N2CCOCC2)C1 (stereo not given)	n	n	79µM	n	n	n
CC(NC(=O)C1CCN(S(=O)(=O)c2cc([N+](=O)[O-])ccc2Cl)CC1)c1ccccc1 (stereo not given)	n	n	n	n	n	n
CCn1c(CC(=O)Nc2ccccc2OC)nnc1SCC(=O)Nc1ccccc1F	n	n	n	n	n	n
CCCN(CCC)CCNC(=O)c1cc2c(=O)n(C)c3ccccc3c2n1C	n	n	u	n	35µM	n
COc1ccc(-n2nc(-c3ccc(C)cc3)c3cnc4cc(F)c(F)cc4c32)cc1	n	x	n	x	n	n
N#CC(C#N)=C1NC(N)=C(C#N)C(c2ccccc2)=C1C#N	x	x	3.5µM	u	x	x
SMILES	GLS inh	L3MBTL1 block	G9a block	BAZ2B block	JMJD2A Tudor	HP1b binding inh
CC(=O)OCC(NC(=O)C(Cc1ccccc1)NC(=O)OC(C)(C)C)C1OC(n2cc(C)c(=O)[nH]c2=O)C(OC(C)=O)C1OC(C)=O (stereo not given)	x	x	x	x	n	n
Cc1nnc(N2C(=O)C(=O)/C(=C(/O)c3ccc4c(c3)OCCO4)C2c2cccc([N+](=O)[O-])c2)s1 (stereo not given)	n	x	x	x	x	x
Cc1ccc(OCC(=O)NC(=S)Nc2ccccn2)c(Br)c1	n	x	u	n	n	n
Cc1c(C(=O)Nc2cccc(C(F)(F)F)c2)sc2nc[nH]c(=O)c12	n	x	n	n	n	n
COc1ccc(Cl)cc1NC(=O)Cn1ncc2c3ccccc3n(Cc3ccccc3)c2c1=O	n	x	n	n	n	n
Cc1ccc(S(=O)(=O)N2CCCCC2)cc1	n	x	n	n	n	n
C=C1C[C@@H]2[C@H]3CCC4=CC(=O)C=C[C@]4(C)[C@@]3(F)[C@@H](O)C[C@]2(C)[C@]1(O)C(=O)COC(C)=O	n	x	x	x	x	x
O=C(Nc1nnc(-c2ccc(Br)cc2)o1)C1=COCCO1	n	n	n	u	n	n
